Screening results from PubChem BioAssay.
Autofluor counter: flagged as autofluorescent in microsphere protease counterscreen; compound autofluorescence counterscreen, microsphere flow cytometry; active compounds read high; fluorescence intensity (concentration not given with the values); hit rate 3.1% among 360,000; in the data active means fluorescence intensity above about 16000; inconclusive means no clear call, values can overlap the other calls
BoNT F protease: blocks Botulinum neurotoxin F light chain protease | Multiplex microsphere protease cleavage assay, flow cytometry | inhibition, % at 10 µM | hit rate 0.22% among 360,000 | AID 588497; in the data active means inhibition above about 35%, passing the limit was not always enough; inconclusive means no clear call, values can overlap the other calls; further: plate controls were buffer without enzyme for full effect and enzyme alone for no effect
BoNT A protease: blocks Botulinum neurotoxin A light chain protease. multiplex microsphere protease substrate cleavage, flow cytometry. inhibition, % at 10 µM. hit rate 0.17% among 360,000; further: plate controls were buffer without enzyme for full effect and enzyme alone for no effect
Anthrax LF prot: inhibitors of Bacillus anthracis lethal factor protease; multiplex microsphere protease cleavage assay, LF; hit rate 0.12% among 360,000; P15917; inhibition, % at 10 µM; further: plate controls were buffer without enzyme for full effect and enzyme alone for no effect
Target sequence (P15917 whole entry, looked up): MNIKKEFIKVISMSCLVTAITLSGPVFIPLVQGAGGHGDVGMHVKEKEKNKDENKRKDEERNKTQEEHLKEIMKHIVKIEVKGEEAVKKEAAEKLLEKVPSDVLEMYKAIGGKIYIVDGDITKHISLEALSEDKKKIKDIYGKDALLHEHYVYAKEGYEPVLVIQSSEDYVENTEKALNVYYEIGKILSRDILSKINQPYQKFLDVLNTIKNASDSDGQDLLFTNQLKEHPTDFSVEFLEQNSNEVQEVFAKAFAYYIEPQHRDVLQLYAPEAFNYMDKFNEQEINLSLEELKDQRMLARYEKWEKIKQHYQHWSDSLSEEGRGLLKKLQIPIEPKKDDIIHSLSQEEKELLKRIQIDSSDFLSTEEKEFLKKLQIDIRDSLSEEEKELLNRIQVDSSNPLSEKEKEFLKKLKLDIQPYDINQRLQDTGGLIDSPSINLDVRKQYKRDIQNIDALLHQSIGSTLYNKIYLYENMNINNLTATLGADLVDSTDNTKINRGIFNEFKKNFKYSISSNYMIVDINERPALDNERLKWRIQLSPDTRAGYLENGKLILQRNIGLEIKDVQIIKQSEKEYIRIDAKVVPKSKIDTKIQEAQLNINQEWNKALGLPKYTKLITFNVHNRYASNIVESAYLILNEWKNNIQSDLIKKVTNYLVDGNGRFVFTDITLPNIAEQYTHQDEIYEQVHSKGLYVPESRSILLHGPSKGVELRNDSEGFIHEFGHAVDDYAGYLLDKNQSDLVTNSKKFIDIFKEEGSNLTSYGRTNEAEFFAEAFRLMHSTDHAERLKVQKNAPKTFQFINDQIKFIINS
* hit, by the source's call. Only some compounds are listed: those with a hit (about 3.5% of all), similar ones and a draw of the others. Unless noted, no stated cut-off is given here; in the data, active means inhibition above about 30%; inconclusive means no clear call, values can overlap the other calls; inactive means below that.

`CC(=O)c1ncnn1CC(=O)c1ccc(Cl)cc1Cl` gave Autofluor counter 22669*, BoNT F protease -1, BoNT A protease -2 and Anthrax LF prot 2.
Screening CN1CCN(c2ccc([N+](=O)[O-])cc2C(=O)c2ccc(Br)cc2)CC1 returned Autofluor counter 23704*, BoNT F protease -3, BoNT A protease -2 and Anthrax LF prot -6.
CCC(C)NC(=O)COc1ccc(Br)c(C)c1 (stereo not drawn) was read as Autofluor counter 20456*, BoNT F protease -3, BoNT A protease -1 and Anthrax LF prot -4.
O=C(COc1ccccc1)Nc1nc(-c2ccc(S(=O)(=O)N3CCOCC3)cc2)cs1 was read as Autofluor counter 4490, BoNT F protease 3, BoNT A protease 0 and Anthrax LF prot 0.
`O=C(COC(=O)c1ccc(S(=O)(=O)NCc2ccco2)cc1)Nc1ccccc1OC(F)F` gave Autofluor counter 3950, BoNT F protease -2, BoNT A protease 0 and Anthrax LF prot -3.
CC(=O)Nc1ccc(NC(=O)CSc2nnc(CC(C)O)n2-c2ccccc2)cc1 (stereo not drawn) was read as Autofluor counter 3363, BoNT F protease inconclusive, BoNT A protease -4 and Anthrax LF prot -5.
`CC[n+]1c(/C=C/C=C/c2ccc(N(C)C)cc2)sc2ccccc21` gave Autofluor counter 3041, BoNT F protease active, BoNT A protease 20 and Anthrax LF prot -22.
For COc1ccc(CCNC(=O)C2CCN(Cc3nc(-c4ccccc4F)oc3C)CC2)cc1OC the results were Autofluor counter 15722, BoNT F protease 6, BoNT A protease 3 and Anthrax LF prot 3.
O=C(CN(CCc1ccccc1)C(=O)CN1C(=O)COc2ccccc21)NCc1ccco1 was read as Autofluor counter 23028*, BoNT F protease 2, BoNT A protease 1 and Anthrax LF prot 0.
Screening COc1ccc(Nc2sc(C(=O)c3ccc(Cl)cc3)c(N)c2C(=O)Nc2ccccc2OC)cc1 returned Autofluor counter 22771*, BoNT F protease -7, BoNT A protease -2 and Anthrax LF prot -3.
For O=c1oc2cc(O)ccc2cc1-c1nc2c(s1)CCc1ccccc1-2 the results were Autofluor counter 4485, BoNT F protease 7, BoNT A protease 47* and Anthrax LF prot 17.
Screening O=C(Nc1ccccc1)N1CCC(C(=O)N(Cc2ccco2)Cc2cccs2)CC1 returned Autofluor counter 20994*, BoNT F protease 4, BoNT A protease inconclusive and Anthrax LF prot -3.
`COc1ccc(C(=O)c2sc(Nc3ccccc3)c(C(=O)Nc3ccc(OC)c(OC)c3)c2N)cc1` gave Autofluor counter 2846, BoNT F protease 2, BoNT A protease 0 and Anthrax LF prot -3.
CC(C)NS(=O)(=O)c1ccc(N2C(=O)c3ccccc3C2=O)cc1 was read as Autofluor counter 19293*, BoNT F protease 4, BoNT A protease 3 and Anthrax LF prot -3.
COc1ccc(N(CC(=O)NCC2CCCO2)S(=O)(=O)c2c(C)noc2C)cc1 (stereo not drawn) was read as Autofluor counter 23408*, BoNT F protease -6, BoNT A protease inconclusive and Anthrax LF prot -2.
`COc1cccc(NC(=O)N(C2CCCCC2)C(C)c2cccs2)c1` (stereo not drawn) gave Autofluor counter 19720*, BoNT F protease 9, BoNT A protease 7 and Anthrax LF prot -6.
Screening CC(=O)Nc1ccc(S(=O)(=O)N2CCN(C)CC2)cc1 returned Autofluor counter 23174*, BoNT F protease -4, BoNT A protease -2 and Anthrax LF prot 0.
For CCC(=O)c1ccccc1OCCCN1C(=O)NC(C)(C)C1=O the results were Autofluor counter 7815, BoNT F protease 1, BoNT A protease 0 and Anthrax LF prot 4.
Screening Cc1ccc(NC(=O)C2CCN(C(=O)NCc3ccccc3)CC2)cc1C returned Autofluor counter 4459, BoNT F protease 2, BoNT A protease 0 and Anthrax LF prot -4.
For COc1ccc(C(CNC(=O)c2cc(S(=O)(=O)N3CCCC3)ccc2Cl)N2CCCC2)cc1 (stereo not drawn) the results were Autofluor counter 3627, BoNT F protease 5, BoNT A protease 0 and Anthrax LF prot -8.
O=C(O)c1ccc2c(=O)n3c(nc2c1)/C(=C/c1cccc(Cl)c1Cl)CC3 was read as Autofluor counter 4757, BoNT F protease inconclusive, BoNT A protease -5 and Anthrax LF prot 15.
`COc1ccc(C(=O)N2CCCC(c3nc(-c4ccc(OC)c(OC)c4)no3)C2)c(OC)c1` (stereo not drawn) gave Autofluor counter 20939*, BoNT F protease 5, BoNT A protease 5 and Anthrax LF prot -9.
`CC(=O)CSc1nc2c(c(=O)[nH]c(=O)n2C)n1CCCc1ccccc1` gave Autofluor counter 4258, BoNT F protease inconclusive, BoNT A protease -4 and Anthrax LF prot 23.
Screening CCNS(=O)(=O)c1ccc(NS(C)(=O)=O)cc1 returned Autofluor counter 7693, BoNT F protease 8, BoNT A protease 1 and Anthrax LF prot -1.
Cc1ccc(C(=O)COC(=O)CNC(=O)c2ccco2)cc1 was read as Autofluor counter 20040*, BoNT F protease -2, BoNT A protease -1 and Anthrax LF prot 1.
